Experimental data taken from PubChem BioAssay (NCATS).
Values joined by “and” are separate entries in the source; they are usually repeats but may differ in a detail not shown here. Identical values can stand only once. Records with an inconclusive call do not appear. Some compounds were tested as several samples or in several runs, with calls that do not always agree. Active and inactive are the calls of the source. Calls come from the whole dose curve; as a rule, active = well fitted curve in the direction sought with a large enough effect; inconclusive = small, poorly fitted or top-dose-only effect, or another doubt; inactive = no such curve, though single readings can be large; an effect the other way counts as inactive or inconclusive.

Molecular target: Cytochrome P450 3A7 (Homo sapiens) (UniProt P24462)
Sequence (P24462 whole entry, looked up): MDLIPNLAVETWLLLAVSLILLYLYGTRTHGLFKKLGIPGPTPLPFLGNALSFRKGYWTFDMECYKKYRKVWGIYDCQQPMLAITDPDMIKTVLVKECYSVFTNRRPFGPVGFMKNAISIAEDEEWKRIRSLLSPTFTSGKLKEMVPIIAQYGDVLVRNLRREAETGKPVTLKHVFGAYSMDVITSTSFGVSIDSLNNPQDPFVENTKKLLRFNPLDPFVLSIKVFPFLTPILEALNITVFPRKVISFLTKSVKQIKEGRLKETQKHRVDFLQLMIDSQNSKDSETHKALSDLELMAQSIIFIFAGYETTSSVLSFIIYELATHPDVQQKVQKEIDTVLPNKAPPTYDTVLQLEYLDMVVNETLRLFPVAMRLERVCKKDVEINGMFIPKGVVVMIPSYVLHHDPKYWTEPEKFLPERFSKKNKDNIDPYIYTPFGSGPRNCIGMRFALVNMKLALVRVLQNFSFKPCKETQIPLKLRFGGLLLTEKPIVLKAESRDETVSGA
Assay: Cytochrome P450 family 3 subfamily A member 7 (CYP3A7) small molecule antagonists: luciferase biochemical qHTS assay (AID 1963596); for activity change, negative = inhibition: % is set by controls: 0 for no effect and ±100 for the full control effect
Details: P450-Glo CYP3A7 enzyme luminescence, 1 h; series mostly up to 57.4 µM; activity change, negative = inhibition: at the top concentration
In short: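 Compounds were screened in qHTS format for interference with CYP3A7 turnover of a proluciferin substrate. Reactions ran 1 h at room temperature after NADPH regeneration solution was added, then luciferin product was detected by luminescence.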
Note: nearly all actives have a fitted effect of over 40% in size.
Potency is the fitted concentration of half-maximal effect.

Question: For `CC(Cc1ccc(O)cc1)NCC(O)c1cc(O)cc(O)c1` (stereo not drawn), which “activity change, negative = inhibition” value is on record?
Answer: -19.6% (inactive)

Question: With `CN[C@@H](C)[C@H](O)c1ccccc1` as the compound, how does the “activity change, negative = inhibition” value read?
Answer: 13.6% (inactive)

Question: For `Oc1cccc2cccnc12`, which “activity change, negative = inhibition” value is on record?
Answer: -13.3% (inactive)

Question: With `COc1ccsc1CNCC[C@@]1(c2ccccn2)CCOC2(CCCC2)C1` as the compound, how does the “activity change, negative = inhibition” value read?
Answer: -2.82% (inactive)

Question: With `CCC1(c2ccccc2)CCC(=O)NC1=O` (stereo not drawn) as the compound, how does the “activity change, negative = inhibition” value read?
Answer: 40.5% (inactive)

Question: Which “activity change, negative = inhibition” value does the source give for `CC1NCCOC1c1ccccc1` (stereo not drawn) here?
Answer: -16.9% (inactive)

Question: With `C#CCN(C)[C@H](C)Cc1ccccc1` as the compound, how does the “activity change, negative = inhibition” value read?
Answer: -3.79% (inactive)

Question: For `C[C@@H](N)[C@@H](O)c1ccccc1`, which “activity change, negative = inhibition” value is on record?
Answer: -14% (inactive)

Question: For `CN1[C@@H]2CC[C@H]1CC(OC(=O)c1cc(Cl)cc(Cl)c1)C2` (stereo partly drawn), which “activity change, negative = inhibition” value is on record?
Answer: 4.29% (inactive)

Question: Which “activity change, negative = inhibition” value does the source give for `O=C(O)c1ccc(=O)[nH]c1` here?
Answer: 19.6% (inactive)

Question: With `CC(C)(C)NCC(O)c1ccccc1Cl` (stereo not drawn) as the compound, how does the “activity change, negative = inhibition” value read?
Answer: -2.56% (inactive)

Question: Which “activity change, negative = inhibition” value does the source give for `O=C(O)C(Cl)Cl` here?
Answer: -1.37% (inactive)

Question: With `NC(=O)OCCCc1ccccc1` as the compound, how does the “activity change, negative = inhibition” value read?
Answer: -12.8% (inactive)

Question: With `O=C1CC[C@@]2(O)[C@H]3Cc4ccc(O)c5c4[C@@]2(CCN3CC2CC2)[C@H]1O5` as the compound, how does the “activity change, negative = inhibition” value read?
Answer: -0.973% (inactive)

Question: Which “activity change, negative = inhibition” value does the source give for `CCC1(CC)C(=O)C=CNC1=O` here?
Answer: -9.6% (inactive)

Question: Which “activity change, negative = inhibition” value does the source give for `CC(C)NCC(O)c1ccc([N+](=O)[O-])cc1` (stereo not drawn) here?
Answer: -1.82% (inactive)

Question: For `O=P1(N(CCCl)CCCl)NCCCO1` (stereo not drawn), which “activity change, negative = inhibition” value is on record?
Answer: -6.41% (inactive)

Question: With `CCS(=O)(=O)C(C)(C)S(=O)(=O)CC` as the compound, how does the “activity change, negative = inhibition” value read?
Answer: -13.3% (inactive)

Question: For `COC(=O)C1=CCCN(C)C1`, which “activity change, negative = inhibition” value is on record?
Answer: 0.836% (inactive)

Question: For `C=C1CC[C@@]2(O)[C@H]3Cc4ccc(O)c5c4[C@@]2(CCN3CC2CC2)[C@H]1O5`, which “activity change, negative = inhibition” value is on record?
Answer: -0.227% (inactive)

Question: Which “activity change, negative = inhibition” value does the source give for `Cc1sc2c(c1C)C(c1ccc(Cl)cc1)=NC(CC(=O)Nc1ccc(O)cc1)c1nnc(C)n1-2` (stereo not drawn) here?
Answer: 0% (inactive)

Question: With `O=C(Oc1ccc([N+](=O)[O-])cc1)N1CCN(Cc2cccc(Oc3ccccc3)c2)CC1` as the compound, how does the “activity change, negative = inhibition” value read?
Answer: 1.07% (inactive)

Question: Which “activity change, negative = inhibition” value does the source give for `Cn1c(CCCC(=O)O)nc2cc(N(CCCl)CCCl)ccc21` here?
Answer: -26.2% (inactive)

Question: Which “activity change, negative = inhibition” value does the source give for `CCNc1nc(Cl)nc(NCC)n1` here?
Answer: -22.5% (inactive)

Question: With `COC(=O)[C@@H](N)CCCN/C(N)=N/[N+](=O)[O-]` as the compound, how does the “activity change, negative = inhibition” value read?
Answer: 3.11% (inactive)

Question: For `CN1C(=O)COc2c(C(=O)NC3CN4CCC3CC4)cc(Cl)cc21` (stereo not drawn), which “activity change, negative = inhibition” value is on record?
Answer: -14.5% (inactive)

Question: With `Cc1cn(C[C@H](N)C(=O)O)c(=O)n(Cc2cc(-c3ccccc3)sc2C(=O)O)c1=O` as the compound, how does the “activity change, negative = inhibition” value read?
Answer: 0.812% (inactive)

Question: For `CCOC(=O)NC(C)(C)Cc1ccc(Cl)cc1`, which “activity change, negative = inhibition” value is on record?
Answer: 11.4% (inactive)

Question: Which “activity change, negative = inhibition” value does the source give for `CCC(C(N)=O)N1CCCC1=O` (stereo not drawn) here?
Answer: 7.55% (inactive)

Question: With `C=CCN1CC[C@]23c4c5ccc(O)c4O[C@H]2C(=O)CC[C@@]3(O)[C@H]1C5` as the compound, how does the “activity change, negative = inhibition” value read?
Answer: -0.405% (inactive)

Question: With `CSCC[C@@H](NC(=O)[C@@H](Cc1ccccc1)NC(=O)CNC(=O)CNC(=O)[C@@H](N)Cc1ccc(O)cc1)C(=O)O` as the compound, how does the “activity change, negative = inhibition” value read?
Answer: -30.1% (inactive)

Question: For `CC(C)(C)NCC(O)c1cc(Cl)c(N)c(C(F)(F)F)c1` (stereo not drawn), which “activity change, negative = inhibition” value is on record?
Answer: 8.29% (inactive)

Question: With `N[C@@H]1C[C@H]1c1ccccc1` as the compound, how does the “activity change, negative = inhibition” value read?
Answer: -19.8% (inactive)

Question: With `CCCN(CCC)c1c([N+](=O)[O-])cc(S(N)(=O)=O)cc1[N+](=O)[O-]` as the compound, how does the Potency read?
Answer: 1.12 µM (active)

Question: Which “activity change, negative = inhibition” value does the source give for `C1CCC(NC2CCCCC2)CC1` here?
Answer: -1.45% (inactive)

Question: Which “activity change, negative = inhibition” value does the source give for `CC(O)CN1CCN(CC(=O)[O-])CCN(CC(=O)[O-])CCN(CC(=O)[O-])CC1.[Gd+3]` (stereo not drawn) here?
Answer: 12.6% (inactive)

Question: For `NN=C(N)N`, which “activity change, negative = inhibition” value is on record?
Answer: -5.11% (inactive)

Question: With `CN1CCN(C(=O)O[C@H]2c3nccnc3C(=O)N2c2ccc(Cl)cn2)CC1` as the compound, how does the “activity change, negative = inhibition” value read?
Answer: -4.18% (inactive)

Question: For `CCCC(C)(COC(N)=O)COC(=O)NC(C)C` (stereo not drawn), which “activity change, negative = inhibition” value is on record?
Answer: -22.2% (inactive)

System: not listed separately
Assay: Viability qHTS for spleen associated tyrosine kinase inhibitor (SYKi) naive MV4-11 cells (AID 1963823)
Details: MV4-11 AML viability, CellTiter-Glo luminescence, 72 h; series mostly up to 45 µM; viability (% of control): at the top concentration
In short: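 SYKi-naive MV4-11 AML cells, 500 per well, were exposed to library compounds for 72 hr at 37 C, 5% CO2. Viability was then read by CellTiter-Glo luminescence after 10 min at room temperature.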

Question: For `CC(Cc1ccc(O)cc1)NCC(O)c1cc(O)cc(O)c1` (stereo not drawn), which “viability (% of control)” value is on record?
Answer: 46.1% (inactive)

Question: With `CN[C@@H](C)[C@H](O)c1ccccc1` as the compound, how does the “viability (% of control)” value read?
Answer: 76.3% (inactive)

Question: Which “viability (% of control)” value does the source give for `Oc1cccc2cccnc12` here?
Answer: 70.9% (inactive)

Question: With `COc1ccsc1CNCC[C@@]1(c2ccccn2)CCOC2(CCCC2)C1` as the compound, how does the “viability (% of control)” value read?
Answer: 103% (inactive)

Question: Which Potency does the source give for `CCC1(c2ccccc2)CCC(=O)NC1=O` (stereo not drawn) here?
Answer: 21.1 µM (active)

Question: For `CC1NCCOC1c1ccccc1` (stereo not drawn), which “viability (% of control)” value is on record?
Answer: 105% (inactive)

Question: For `C#CCN(C)[C@H](C)Cc1ccccc1`, which Potency is on record?
Answer: inactive

Question: With `C[C@@H](N)[C@@H](O)c1ccccc1` as the compound, how does the “viability (% of control)” value read?
Answer: 72.6% (inactive)

Question: With `CN1[C@@H]2CC[C@H]1CC(OC(=O)c1cc(Cl)cc(Cl)c1)C2` (stereo partly drawn) as the compound, how does the “viability (% of control)” value read?
Answer: 87.5% (inactive)

Question: With `O=C(O)c1ccc(=O)[nH]c1` as the compound, how does the “viability (% of control)” value read?
Answer: 95.7% (inactive)

Question: With `CC(C)(C)NCC(O)c1ccccc1Cl` (stereo not drawn) as the compound, how does the “viability (% of control)” value read?
Answer: 76.6% (inactive)

Question: With `O=C(O)C(Cl)Cl` as the compound, how does the Potency read?
Answer: inactive

Question: With `NC(=O)OCCCc1ccccc1` as the compound, how does the “viability (% of control)” value read?
Answer: 81.3% (inactive)

Question: For `O=C1CC[C@@]2(O)[C@H]3Cc4ccc(O)c5c4[C@@]2(CCN3CC2CC2)[C@H]1O5`, which Potency is on record?
Answer: inactive

Question: Which “viability (% of control)” value does the source give for `CCC1(CC)C(=O)C=CNC1=O` here?
Answer: 68% (inactive)

Question: For `CC(C)NCC(O)c1ccc([N+](=O)[O-])cc1` (stereo not drawn), which “viability (% of control)” value is on record?
Answer: 69% (inactive)

Question: With `O=P1(N(CCCl)CCCl)NCCCO1` (stereo not drawn) as the compound, how does the Potency read?
Answer: inactive

Question: With `CCS(=O)(=O)C(C)(C)S(=O)(=O)CC` as the compound, how does the “viability (% of control)” value read?
Answer: 89.3% (inactive)

Question: Which “viability (% of control)” value does the source give for `COC(=O)C1=CCCN(C)C1` here?
Answer: 93.1% (inactive)

Question: With `C=C1CC[C@@]2(O)[C@H]3Cc4ccc(O)c5c4[C@@]2(CCN3CC2CC2)[C@H]1O5` as the compound, how does the “viability (% of control)” value read?
Answer: 88.5% (inactive)

Question: Which Potency does the source give for `Cc1sc2c(c1C)C(c1ccc(Cl)cc1)=NC(CC(=O)Nc1ccc(O)cc1)c1nnc(C)n1-2` (stereo not drawn) here?
Answer: 0.148 µM (active)

Question: Which Potency does the source give for `O=C(Oc1ccc([N+](=O)[O-])cc1)N1CCN(Cc2cccc(Oc3ccccc3)c2)CC1` here?
Answer: 16.4 µM (active)

Question: Which Potency does the source give for `Cn1c(CCCC(=O)O)nc2cc(N(CCCl)CCCl)ccc21` here?
Answer: inactive and 11.8 µM (active)

Question: With `CCNc1nc(Cl)nc(NCC)n1` as the compound, how does the “viability (% of control)” value read?
Answer: 82.5% (inactive)

Question: Which “viability (% of control)” value does the source give for `COC(=O)[C@@H](N)CCCN/C(N)=N/[N+](=O)[O-]` here?
Answer: 91% (inactive)

Question: For `CN1C(=O)COc2c(C(=O)NC3CN4CCC3CC4)cc(Cl)cc21` (stereo not drawn), which “viability (% of control)” value is on record?
Answer: 63.1% (inactive)

Question: With `Cc1cn(C[C@H](N)C(=O)O)c(=O)n(Cc2cc(-c3ccccc3)sc2C(=O)O)c1=O` as the compound, how does the “viability (% of control)” value read?
Answer: 95.4% (inactive)

Question: Which “viability (% of control)” value does the source give for `CCOC(=O)NC(C)(C)Cc1ccc(Cl)cc1` here?
Answer: 77.8% (inactive)

Question: For `CCC(C(N)=O)N1CCCC1=O` (stereo not drawn), which “viability (% of control)” value is on record?
Answer: 107% (inactive)

Question: With `C=CCN1CC[C@]23c4c5ccc(O)c4O[C@H]2C(=O)CC[C@@]3(O)[C@H]1C5` as the compound, how does the “viability (% of control)” value read?
Answer: 74.2% (inactive)

Question: For `CSCC[C@@H](NC(=O)[C@@H](Cc1ccccc1)NC(=O)CNC(=O)CNC(=O)[C@@H](N)Cc1ccc(O)cc1)C(=O)O`, which “viability (% of control)” value is on record?
Answer: 85.1% (inactive)

Question: For `CC(C)(C)NCC(O)c1cc(Cl)c(N)c(C(F)(F)F)c1` (stereo not drawn), which “viability (% of control)” value is on record?
Answer: 75.5% (inactive)

Question: For `N[C@@H]1C[C@H]1c1ccccc1`, which Potency is on record?
Answer: 16.6 µM (active)

Question: Which Potency does the source give for `CCCN(CCC)c1c([N+](=O)[O-])cc(S(N)(=O)=O)cc1[N+](=O)[O-]` here?
Answer: 21.7 µM (active)

Question: With `C1CCC(NC2CCCCC2)CC1` as the compound, how does the “viability (% of control)” value read?
Answer: 81.9% (inactive)

Question: For `CC(O)CN1CCN(CC(=O)[O-])CCN(CC(=O)[O-])CCN(CC(=O)[O-])CC1.[Gd+3]` (stereo not drawn), which “viability (% of control)” value is on record?
Answer: 91.5% (inactive)

Question: With `NN=C(N)N` as the compound, how does the “viability (% of control)” value read?
Answer: 74.1% (inactive)

Question: Which “viability (% of control)” value does the source give for `CN1CCN(C(=O)O[C@H]2c3nccnc3C(=O)N2c2ccc(Cl)cn2)CC1` here?
Answer: 67.9% (inactive)

Question: For `CCCC(C)(COC(N)=O)COC(=O)NC(C)C` (stereo not drawn), which “viability (% of control)” value is on record?
Answer: 91% (inactive)
